The full list was thinned out, with hits kept by preference.
ROS inducer: inducers of reactive oxygen species in cancer cells; U2OS ROS induction, H2DCF-DA fluorescence; hit rate 2% among 46,000; ROS induction (% of piperlongumine), % at 10 µM; in the data active means ROS induction above about 79%, passing the limit was not always enough;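 further: 0% = DMSO vehicle median and 100% = reference compound median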
* hit, by the source's call.

SMILES | ROS inducer
Cc1cc(-c2noc(-c3cc(C)on3)n2)no1 | -20
CNC(=O)C1CCN(c2nc3ccccc3n3cccc23)CC1 | -9
COc1ccc(C#Cc2cnc3c(c2)C(=O)N([C@H](C)CO)C[C@H](C)[C@H](CN(C)C)O3)cc1OC | 30
O=C(Cc1cccs1)N1CCN(c2ccccc2)CC1 | -10
O=C(c1ccco1)N1CCN(c2ccc(C(F)(F)F)cn2)CC1 | 8
C[C@H](CO)N1C[C@H](C)[C@@H](CN(C)Cc2ccc(Oc3ccccc3)cc2)Oc2ccc(NC(=O)Cc3cn(C)c4ccccc34)cc2C1=O | 113*
CC(=O)NC1=NC(=O)/C(=C/c2cccc(Oc3ccccc3)c2)S1 | 21
COCCOC(=O)N1C(=O)[C@@]2(c3cc(C#CCC(C(=O)OC)C(=O)OC)ccc31)[C@H](C(=O)N1CCc3cc(OC)c(OC)cc3C1)[C@H]1C(=O)O[C@H](c3ccccc3)[C@H](c3ccccc3)N1[C@@H]2c1ccc(O)cc1 | 1
Cc1cc(C(=O)Nc2cccc3c2O[C@H](CN(C)Cc2ccc(-c4ccccc4)cc2)[C@@H](C)CN([C@@H](C)CO)C3=O)n(C)n1 | 214*
Cc1c(C#N)c2nc3c(c(-c4ccccc4)c2n1-c1ccccc1)CCCC3 | 55
C[C@@H]1CN([C@H](C)CO)C(=O)c2cc(NC(=O)Nc3ccc4c(c3)OCO4)ccc2O[C@H]1CN(C)Cc1ccc(C(F)(F)F)cc1 | 119*
O=C1N(CCS(=O)(=O)c2ccccc2)Cc2ccccc2[C@@H]2OC(c3ccc(OCCCO)cc3)=N[C@]12Cc1ccccc1 | 387*
C[C@@H]1CN([C@H](C)CO)C(=O)c2cccc(NC(=O)Nc3ccc(C(F)(F)F)cc3)c2O[C@@H]1CN(C)C(=O)Nc1ccc2c(c1)OCO2 | 94*
COC(=O)COc1cccc(NC(=O)c2ccc(Br)cc2)c1 | 20
C[C@@H]1CCCCO[C@H](CN(C)C(=O)Nc2ccc(C(F)(F)F)cc2)[C@@H](C)CN([C@H](C)CO)C(=O)c2cc(NS(=O)(=O)c3ccccc3)ccc2O1 | 30
COC(CNC(=O)c1cc2c(s1)-c1ccccc1OC2)OC | -13
CCCc1nc(N)c(C#N)c(-c2ccccc2)c1CC | 13
COc1ccc([Si](C)(C)[C@@H]2[C@@H](CCn3cc(CCO)nn3)O[C@]3(C(=O)N(C)c4ccccc43)[C@H]2C)cc1 | 20
Cc1ccc(NC(=O)CCn2nnc(-c3ccc(OCc4ccccc4F)cc3)n2)cc1C | 0
Cc1ccc(NC(=O)c2oc3ccc(S(=O)(=O)N(C)C4CCCCC4)cc3c2C)cc1C | 2
Cc1ccc(Cn2c(=O)cc(C(=O)NC3CCCCC3)c3ccccc32)cc1 | -17
C[C@H]1CN([C@@H](C)CO)C(=O)Cc2cc(N(C)C)ccc2O[C@H]1CN(C)Cc1ccc(C(=O)O)cc1 | -8
Cc1cc2nc(SCc3ccccc3C#N)[nH]c2cc1C | 127*
C[C@H](CO)N1C[C@H](C)[C@H](CN(C)Cc2ccc(Oc3ccccc3)cc2)Oc2c(NC(=O)c3cnccn3)cccc2C1=O | 34
O=C(c1ccc(NC2=NC3CS(=O)(=O)CC3S2)cc1)N1CCCCC1 (stereo unspecified) | -5
SMILES | ROS inducer
Cc1ccc(S(=O)(=O)Nc2ccc3c(c2)C(=O)N([C@@H](C)CO)C[C@H](C)[C@@H](CN(C)Cc2ccc(Oc4ccccc4)cc2)O3)cc1 | 110*
C[C@H](CO)N1C[C@H](C)[C@H](CN(C)S(=O)(=O)c2ccccc2)Oc2ccc(NC(=O)Cc3cn(C)c4ccccc34)cc2CC1=O | -3
CCOC(=O)c1c(NC(=O)c2nc3ncccn3n2)sc2c1CCC(C)C2 (stereo unspecified) | -6
C[C@@H]1C[C@@H]2O[C@H]2/C=C/C=C\C(=O)Cc2c(Cl)c(O)cc(O)c2C(=O)O1 | 140*
COCCOC(=O)N1C(=O)[C@@]2(c3cc(C#CC4(O)CCCCCC4)ccc31)[C@H](c1ccc(O)cc1)N1[C@H](c3ccccc3)[C@H](c3ccccc3)OC(=O)[C@H]1[C@@H]2C(=O)N1CCN(c2ncccn2)CC1 | 8
O=C(Nc1ccc(F)cc1)N1CCC2(CC1)C(=O)NCN2c1ccccc1 | -12
C[C@@H]1CN([C@H](C)CO)C(=O)c2cc(NC(=O)Cc3cn(C)c4ccccc34)ccc2O[C@H]1CN(C)Cc1ccc(-c2ccccc2)cc1 | 58
Cc1ccc2c(Sc3ccc(Cl)cc3)c(C(=O)NC(C)c3ccc4c(c3)OCCO4)[nH]c2c1 (stereo unspecified) | -9
CCn1c(SCc2nc3ccccc3c(=O)[nH]2)nc2ccccc2c1=O | 94*
COc1ccc(CCNc2nc3c(c(C(F)(F)F)n2)CC(C)CC3)cc1OC (stereo unspecified) | -3
CCCOC(=O)CSc1nc(N)c(C#N)c(-c2ccc(C)cc2)c1C#N | 30
Cc1cccc(N2C(=NC(=O)c3ccc(Br)cc3)SC3CS(=O)(=O)CC32)c1 (stereo unspecified) | 10
CC(C)(C)OC(=O)CC[C@]12N=C(c3ccc(OCCCO)cc3)O[C@H]1c1ccccc1CN(Cc1ccccc1)C2=O | 32
Cc1cccc(CN(C)C[C@@H]2Oc3ncc(-c4cccc(C(F)(F)F)c4)cc3C(=O)N([C@H](C)CO)C[C@@H]2C)c1 | 104*
NC(=O)[C@]1(CCS(=O)(=O)c2ccccc2)N=C(c2ccc(OCCCO)cc2)O[C@@H]1c1ccccc1 | 46
CC(C)(C)Nc1nc(Cl)nc(N(C#N)CN2C(=O)c3ccccc3S2(=O)=O)n1 | 94*
O=C(CSc1oc(-c2ccccc2)nc1S(=O)(=O)c1ccc(Cl)cc1)NCC1CCCO1 (stereo unspecified) | -10
Cc1ccc(S(=O)(=O)Nc2ccc3c(c2)C(=O)N([C@@H](C)CO)C[C@@H](C)[C@@H](CN(C)Cc2ccc(Oc4ccccc4)cc2)O3)cc1 | 10
COc1ccc(S(=O)(=O)Nc2cncc(C(=O)NCc3ccc(C)cc3)c2)cc1 | -8
CC1=C(C(=O)Nc2ccccc2)C2(CCCCC2)C(C#N)=C(SCC(=O)Nc2nccs2)N1 | 16
COc1ccc(NC(=S)NCCN(C2CCCCC2)C2CCCC2)cc1 | -2
C=CC[C@@]12N=C(c3ccc(OCCCO)cc3)O[C@@H]1c1ccccc1CN(CCS(=O)(=O)c1ccccc1)C2=O | 60
COCCN1C(=O)/C(=C/c2cc(C)n(-c3ccncc3)c2C)C(=O)N(c2ccccc2)C1=O | 2
Cc1ccc(Cc2c(C)nc3c(C(=O)NC4CCCC4)cnn3c2C)cc1 | 42
C[C@@H]1CCCCO[C@H](CN(C)S(=O)(=O)c2ccc(F)cc2)[C@@H](C)CN([C@H](C)CO)C(=O)c2cc(NS(=O)(=O)c3cccs3)ccc2O1 | 23
SMILES | ROS inducer
O=C(CSc1nc(NCc2ccccc2)c2ccccc2n1)c1ccc(F)cc1 | 35
C[C@@H]1CN([C@H](C)CO)C(=O)Cc2cc(NC(=O)Cc3cn(C)c4ccccc34)ccc2O[C@H]1CN(C)Cc1ccc(Oc2ccccc2)cc1 | 15
COc1ccc2c(c1)OC/C(=C\c1ccc(OC)c(O)c1)C2=O | 70
O=C1/C(=C/c2ccc3ccccc3c2)COc2ccccc21 | 103*
COC(=O)Cn1ncc2c3ccccc3n(Cc3cc(C)ccc3C)c2c1=O | -8
COc1ccc(-c2oc3ncn(CC(C)C)c(=N)c3c2-c2ccc(OC)cc2)cc1 | 94*
C[C@@H]1CCCCO[C@@H](CN(C)Cc2ccncc2)[C@@H](C)CN([C@H](C)CO)C(=O)c2cc(NC(=O)C3CCCCC3)ccc2O1 | 16
C[C@H](CO)N1C[C@H](C)[C@H](CN(C)Cc2ccc(Cl)c(Cl)c2)Oc2ccc(NC(=O)Cc3cn(C)c4ccccc34)cc2C1=O | -2
CCc1cc(=O)oc2c(C)c(OC)ccc12 | -12
CC1(C)O[C@@H]2[C@H](O1)[C@@H](CO)O[C@H]2n1cnc2c(N)ncnc21 | 85*
COc1ccc(-c2cc3cc(OC)c(OC)cc3c(Cc3ccccc3)n2)cc1 | 155*
CCN(Cc1ccccc1)C(=O)C(C)Oc1ccccc1 (stereo unspecified) | 1
Cc1cc(-c2c(C(=O)Sc3ccccc3)c(C)nn2-c2ccccc2)no1 | 56
O=C(CSc1nc2ccccc2c(=O)n1-c1ccc(Cl)c(Cl)c1)N1CCOCC1 | 16
CC1CCc2sc(NC(=O)C(Cc3ccccc3)Cc3ccccc3)c(C#N)c2C1 (stereo unspecified) | 1
C[C@@H]1CN([C@H](C)CO)C(=O)c2cc(NS(=O)(=O)c3ccc(Cl)cc3)ccc2O[C@H]1CN(C)Cc1ccc(C(F)(F)F)cc1 | 1
CC(C)COc1ccc(C(=S)N2CCCCC2)cc1 | 1
c1ccc(CN2CCN(Cc3ccccc3)C2c2ccc3c(c2)OCO3)cc1 | 0

Screening results: PubChem BioAssay, Broad Institute
